The text below walks through data of PubChem BioAssay (NCI).

Molecules are shown by their SMILES. The panel holds about 83,000 compounds, 20% with a hit somewhere; the sample as a whole holds those more often.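 A percent growth of 40 corresponds to 60% growth inhibition; 0 means no net growth; -100 means all cells died. Active threshold: below 10.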 Unmarked numbers belong to inactive results. Calls of active or inactive are those of the source.

The experiment deals with RPMI-8226 leukemia. In words: NCI-60 one-dose screen, 48 h (100 = growth as untreated, 0 = no growth, -100 = all killed). Particulars: 10 µM unless noted.
In the case of `O=C(CC(O)c1ccncc1)c1ccccc1` (stereo not drawn), the growth was 97.9%. Then `O=c1oc2c([nH]c3ccc4ccccc4c32)c2ccccc12`, with 103%.

In the case of `Nc1c(C(=O)Nc2ccccc2)sc2nc3c(cc12)CCC3`, the growth was 83.4%. For `COc1ccc(C2CC(c3cccs3)=NN2c2ccc(S(=O)(=O)NC(=O)NCc3cccc(OC)c3)cc2)cc1` (stereo not drawn), the growth was 95.3%.

For the compound `COc1cc(NC(=O)CSc2nc3ccc(C)cc3c(=O)n2-c2ccccc2)cc(OC)c1OC`, the growth was 76.3%.

Take `Cc1ccc(S(=O)(=O)OC2COCOC2C(OS(=O)(=O)c2ccc(C)cc2)C2OCOCC2OS(=O)(=O)c2ccc(C)cc2)cc1` (stereo not drawn): the growth was 107%. With `CC(=O)Nc1ccc(S(=O)(=O)N2C(=O)CCC2C(=O)Nc2ccc(Br)cc2)cc1` (stereo not drawn), the growth is 10.1%. The value for `O=C(O)c1ccc(-n2c(=O)c3ccccc3c3ccccc3c2=O)cc1` was 103%; that for `CS(=O)(=O)N(c1cc(-c2ccc3ncnc(Nc4cccc(Cl)c4)c3c2)cnc1Cl)S(C)(=O)=O` was -6.09% (active); that for `CN(C)c1ncc(-c2ccc(C(F)(F)F)cc2)c(NC2CCCCCC2)n1` was 1.63% (active).

For `O=S(=O)(NCCNc1cc(-c2cn(-c3ccccc3)nc2-c2ccccc2)ccn1)c1cccc2ccccc12`, the growth was 38.7%.

With `CC/C=C\C[C@H](O)C/C=C1/C(=O)C(Cl)=C[C@@H]1C/C=C\CCCC(=O)O`, the growth is 14.7%. Then `CC[C@H](C)[C@@H]1NC(=O)[C@H]([C@@H](C)O)NC(=O)C(Cc2ccccc2)NC(=O)[C@@H]2CCCN2C(=O)C(C(C)C)NC(=O)C(Cc2ccccc2)NC(=O)CNC(=O)[C@@H]2CCCN2C1=O` (stereo partly drawn), with 7.56% (active).
